Results filed as inconclusive are left out. Calls of active or inactive are those of the source. The calls were made as follows: active = hit-call score of the fitted dose curve at least 0.9, where 1 is the maximum; inconclusive = response in the unintended direction; inactive = score below 0.9.
Assay: CCTE_Harrill_HTTr_CellCount_MCF7: CCTE's Cell Proliferation Assessment for the High-Throughput Transcriptomics (HTTr) Platform, Harrill Lab (AID 2284012);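 also: cells exposed to compound for six hours; intended direction is loss of nuclei count meaning fewer cells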
Method in brief: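 Chemicals in eight-point dilution series are added to MCF-7 cells for six hours, nuclei are stained with Hoechst and imaged, and per-well nuclei counts are fitted in both directions relative to DMSO controls.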

outcome, inactive:
N#Cc1ccccc1
CC(C)(Oc1ccc(CCNC(=O)c2ccc(Cl)cc2)cc1)C(=O)O
Cc1c(N(C)C)c(=O)n(-c2ccccc2)n1C
CC1=CCC(O)(C(C)C)CC1 (centres undefined)
